Source: the supplement of paper PMC12808144
Values without a mark were called inactive.

Key:
[1] = tested on: Mel-DCC-11; experiment: cell viability relative to DMSO control (fraction of DMSO control); higher = less cytotoxic, active = 0.5 or less; details: 1 µM; 120 h
In short: (§1)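 A library of 315 approved anti-cancer drugs (TargetMol) was acoustically pre-spotted into 384-well plates and tested at 1 µM in duplicate for 120 h. Cells were added in 40 µl per well: NHEM-hTERT immortalized melanocytes at 2500/well, and patient-derived Mel-DCC-11 and its resistant subline Mel-DCC-11-R at 1500/well. The subline was tested both alone and with 8 µM of its selecting drug. Viability was read by ATPlite 1step luminescence, normalised to DMSO controls and averaged over duplicates.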

[2] = tested on: NHEM-hTERT; experiment: as above; details: 1 µM; 120 h
In short: as §1

[3] = tested on: Mel-DCC-11-R; experiment: cell viability relative to DMSO control (fraction of DMSO control); higher = less cytotoxic, active = 0.8 or less; details: 1 µM, 120 h
In short: as §1

Row | Structure (SMILES) | cell viability [1] | cell viability [2] | cell viability ([3]; vemurafenib co-treatment 0 µM) | cell viability ([3]; vemurafenib co-treatment 8 µM)
1 | CS(=O)(=O)c1ccc(C(=O)Nc2ccc(Cl)c(-c3ccccn3)c2)c(Cl)c1 [Vismodegib] | 0.785 | 0.961 | 0.807 | 0.892
2 | O=C1CCC(N2C(=O)c3ccccc3C2=O)C(=O)N1 (configuration not stated) [Thalidomide] | 1.2 | 1.1 | 0.897 | 0.589 (active)
3 | N.N.O=C([O-])C1(C(=O)[O-])CCC1.[Pt+2] [Carboplatin] | 1.13 | 1.05 | 0.973 | 1.23
4 | O=C(/C=C\n1cnc(-c2cc(C(F)(F)F)cc(C(F)(F)F)c2)n1)NNc1cnccn1 [Selinexor] | 0.445 (active) | 0.73 | 1.59 | 0.678 (active)
5 | COc1cc2ncnc(Nc3ccc(F)c(Cl)c3)c2cc1OCCCN1CCOCC1 [Gefitinib] | 1.08 | 0.905 | 0.893 | 0.629 (active)
6 | O=c1[nH]c(=O)n([C@H]2C[C@H](O)[C@@H](CO)O2)cc1C(F)(F)F [Trifluridine] | 1.7 | 1.12 | 1.24 | 1.06
7 | COc1cc2ncnc(Nc3ccc(F)c(Cl)c3)c2cc1NC(=O)/C=C/CN1CCCCC1 [Dacomitinib] | 0.818 | 1.03 | 1.07 | 0.911
8 | CCCS(=O)(=O)Nc1ccc(F)c(C(=O)c2c[nH]c3ncc(-c4ccc(Cl)cc4)cc23)c1F [Vemurafenib] | 0.983 | 0.746 | 0.991 | 0.905
9 | COc1cc2c(cc1O)CC[C@@H]1[C@@H]2CC[C@]2(C)[C@@H](O)CC[C@@H]12 [2-Methoxyestradiol] | 0.961 | 0.87 | 1.29 | 0.985
10 | Nc1ccc(F)cc1NC(=O)c1ccc(CNC(=O)/C=C/c2cccnc2)cc1 [Chidamide] | 1.27 | 0.668 | 1.34 | 1.16
11 | CS(=O)(=O)O.Cc1ccc(NC(=O)c2ccc(CN3CCN(C)CC3)cc2)cc1Nc1nccc(-c2cccnc2)n1 [Imatinib Mesylate] | 1.15 | 0.965 | 0.94 | 1.1
12 | NCCNc1ccc(NCCN)c2c1C(=O)c1ccncc1C2=O.O=C(O)/C=C\C(=O)O.O=C(O)/C=C\C(=O)O [Pixantrone dimaleate] | 1.42 | 0.889 | 1.62 | 0.868
13 | CCN(c1cc(-c2ccc(CN3CCOCC3)cc2)cc(C(=O)NCc2c(C)cc(C)[nH]c2=O)c1C)C1CCOCC1 | 1.12 | 0.964 | 0.831 | 0.967
14 | COc1ccc2[nH]cc(CCNC(C)=O)c2c1 [Melatonine] | 0.874 | 0.936 | 0.786 (active) | 0.839
15 | O=C(/C=C/c1cccc(S(=O)(=O)Nc2ccccc2)c1)NO [Belinostat] | 1.03 | 0.737 | 0.839 | 0.659 (active)
16 | COc1cccc2c1C(=O)c1c(O)c3c(c(O)c1C2=O)C[C@@](O)(C(=O)CO)C[C@@H]3O[C@H]1C[C@H](N)[C@@H](O)[C@H](C)O1.Cl [Epirubicin hydrochloride] | 0.286 (active) | 0.647 | 0.426 (active) | 0.183 (active)
17 | COc1ccc([C@@H]2CC(=O)c3c(O)cc(O)cc3O2)cc1O [Hesperetin] | 1.01 | 0.971 | 0.891 | 1.05
18 | CNCc1ccc(-c2[nH]c3cc(F)cc4c3c2CCNC4=O)cc1.O=P(O)(O)O [Rucaparib Phosphate] | 1.1 | 0.996 | 0.916 | 1.11
19 | O=C(CCCCCCC(=O)Nc1ccccc1)NO [Vorinostat] | 1.05 | 0.871 | 0.923 | 1.04

Row | Structure (SMILES) | cell viability [1] | cell viability [2] | cell viability ([3]; vemurafenib co-treatment 0 µM) | cell viability ([3]; vemurafenib co-treatment 8 µM)
20 | CCCCCCCCCCCC1=C(O)C(=O)C=C(O)C1=O [Embelin] | 1.24 | 1.01 | 1.07 | 1.15
21 | Cn1nnc(-c2ccc(-c3ccc(N4C[C@H](CO)OC4=O)cc3F)cn2)n1 [Torezolid] | 2 | 0.958 | 0.848 | 0.663 (active)
22 | CCCCCCCCCCCCCCCCCCOCC(O)CO (configuration not stated) [Batyl alcohol] | 0.948 | 1.07 | 0.92 | 0.995
23 | COc1cc([C@H]2Oc3cc([C@H]4Oc5cc(O)cc(O)c5C(=O)[C@@H]4O)ccc3O[C@@H]2CO)ccc1O [Silibinin] | 0.939 | 0.948 | 0.799 (active) | 0.914
24 | CC[C@]1(O)C[C@@H]2C[N@@](CCc3c([nH]c4ccccc34)[C@@](C(=O)OC)(c3cc4c(cc3OC)N(C)[C@H]3[C@@](O)(C(=O)OC)[C@H](OC(C)=O)[C@]5(CC)C=CCN6CC[C@]43[C@@H]65)C2)C1.O=S(=O)(O)O [Vinblastine sulfate] | 0.428 (active) | 0.567 | 0.488 (active) | 0.252 (active)
25 | CNC(=O)c1c(C)oc2cc(Oc3ncnc4cc(OC)c(OC)cc34)ccc12 [Fruquintinib] | 1.34 | 0.982 | 1.09 | 1.05
26 | CN(C)N=Nc1[nH]cnc1C(N)=O [Dacarbazine] | 2.24 | 0.982 | 1.04 | 1.17
27 | C[C@H]1O[C@@H](n2cc(F)c(=O)[nH]c2=O)[C@H](O)[C@@H]1O [Doxifluridine] | 1.31 | 0.863 | 1.08 | 1.21
28 | CN1[C@@H]2CCC[C@H]1C[C@@H](NC(=O)c1nn(C)c3ccccc13)C2.Cl [Granisetron hydrochloride] | 1.15 | 1.07 | 0.924 | 1.07
29 | Cc1cc(Nc2ncc(Cl)c(Nc3ccccc3S(=O)(=O)C(C)C)n2)c(OC(C)C)cc1C1CCNCC1 | 0.955 | 0.88 | 1.17 | 0.873
30 | Cc1nc2ccc(CN(C)c3ccc(C(=O)N[C@@H](CCC(=O)O)C(=O)O)s3)cc2c(=O)[nH]1 [Raltitrexed] | 1 | 1.03 | 1.16 | 1.09
31 | C=CC(=O)Nc1cc(Nc2nccc(-c3cn(C)c4ccccc34)n2)c(OC)cc1N(C)CCN(C)C.CS(=O)(=O)O [Osimertinib mesylate] | 0.859 | 1.14 | 1.21 | 0.744 (active)
32 | CC(C)C[C@H](NC(=O)[C@H](CCc1ccccc1)NC(=O)CN1CCOCC1)C(=O)N[C@@H](Cc1ccccc1)C(=O)N[C@@H](CC(C)C)C(=O)[C@@]1(C)CO1 [Carfilzomib] | 0.0151 (active) | 0.0167 (active) | 0.0186 (active) | 0.018 (active)
33 | O=[N+]([O-])c1cncn1CCN1CCOCC1 [Nimorazole] | 1.13 | 1.14 | 1.02 | 1.08
34 | CCc1c2c(nc3ccc(OC(=O)N4CCC(N5CCCCC5)CC4)cc13)-c1cc3c(c(=O)n1C2)COC(=O)[C@]3(O)CC [Irinotecan] | 0.988 | 0.894 | 0.98 | 0.694 (active)
35 | C=C1CC[C@H](O)C/C1=C/C=C1\CCC[C@]2(C)[C@@H]([C@H](C)/C=C/[C@H](C)C(C)C)CC[C@@H]12 [Vitamin D2] | 1.13 | 0.998 | 1 | 1.16
36 | Cl.N=C1CCCN1Cc1[nH]c(=O)[nH]c(=O)c1Cl.O=c1[nH]c(=O)n([C@H]2C[C@H](O)[C@@H](CO)O2)cc1C(F)(F)F.O=c1[nH]c(=O)n([C@H]2C[C@H](O)[C@@H](CO)O2)cc1C(F)(F)F | 1.27 | 0.967 | 1.23 | 1.1
37 | CC(=O)O.CC(C)C[C@H](NC(=O)[C@@H](COC(C)(C)C)NC(=O)[C@H](Cc1ccc(O)cc1)NC(=O)[C@H](CO)NC(=O)[C@H](Cc1c[nH]c2ccccc12)NC(=O)[C@H](Cc1cnc[nH]1)NC(=O)[C@@H]1CCC(=O)N1)C(=O)N[C@@H](CCCN=C(N)N)C(=O)N1CCC[C@H]1C(=O)NNC(N)=O [Goserelin acetate] | 1.22 | 1.07 | 0.927 | 1.13
38 | CO[C@H]1C=CO[C@@]2(C)Oc3c(C)c(O)c4c(O)c(c(/C=N/N5CCN(C)CC5)c(O)c4c3C2=O)NC(=O)/C(C)=C\C=C/[C@H](C)[C@H](O)[C@@H](C)[C@@H](O)[C@@H](C)[C@H](OC(C)=O)[C@@H]1C [Rifampicin] | 0.597 | 1.03 | 0.882 | 0.848
